RORgamma inh = inhibitors of mouse ROR gamma transcriptional activity; P51450; Drosophila S2 Gal4-RORgamma UAS-luciferase reporter, 20 h; Potency, µM (titrated, usually from 53.6 µM), inactives show top-dose activity change, negative = inhibition, most hits filed as inhibitors; 310,000 tested, 5.4% active; AID 2551; further: potency means the concentration at half of the fitted maximal effect; nearly all actives have a fitted effect of over 60% in size
Target sequence (P51450 whole entry, looked up, the tested form may be a part): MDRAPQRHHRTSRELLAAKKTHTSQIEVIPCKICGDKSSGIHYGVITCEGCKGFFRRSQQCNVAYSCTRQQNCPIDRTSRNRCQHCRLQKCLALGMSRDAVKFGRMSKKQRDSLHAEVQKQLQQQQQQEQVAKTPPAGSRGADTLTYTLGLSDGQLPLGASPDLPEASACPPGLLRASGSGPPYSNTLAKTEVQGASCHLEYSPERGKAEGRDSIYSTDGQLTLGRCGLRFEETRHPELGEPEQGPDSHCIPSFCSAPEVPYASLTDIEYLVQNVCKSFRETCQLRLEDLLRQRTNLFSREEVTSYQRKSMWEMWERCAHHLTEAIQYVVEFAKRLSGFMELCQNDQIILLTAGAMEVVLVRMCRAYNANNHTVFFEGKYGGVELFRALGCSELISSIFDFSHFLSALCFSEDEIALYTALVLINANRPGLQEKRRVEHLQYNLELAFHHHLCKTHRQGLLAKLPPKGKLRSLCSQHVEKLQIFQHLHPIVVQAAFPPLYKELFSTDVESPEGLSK
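Stably transfected Drosophila Schneider cells are the test system, with ROR gamma fused to Gal4 and luciferase under UAS control; luminescence is read after 20 hr of 700 uM copper sulfate induction at ambient temperature.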
DT40 TDP1 no CPT = qHTS for Inhibitors of human tyrosyl-DNA phosphodiesterase 1 (TDP1): qHTS in cells in absence of CPT. 420,000 tested, 15% active. AID 686978, 2013. DT40 Tdp1-/- hTDP1 cells, no CPT, ATP luminescence, 48 h. Potency, µM (doses to about 46.2 µM), without a hit: at the top dose activity change, negative = growth inhibition, hits mostly inhibitors; further: potency means the concentration at half of the fitted maximal effect; nearly all actives have a fitted effect of over 55% in size
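Readout: luminescence from CellTiter-Glo after 30 min in the dark at RT. Cells: DT40 Tdp1-/- with stable hTDP1, 400/well. Exposure: compounds alone, ≥48 hr, 37 °C.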
LDHA inh = LDHA (human) enzyme inhibition. P00338. AID 1347041. activity change, % (values are at about 110 or 230 µM). purified LDHA, NADH/diaphorase-resazurin fluorescence; hits give low values. 480,000 tested, 0.15% active; in the data active means activity change below about -30%; inconclusive means mostly about -25% to -30%;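 further: plate controls were DMSO wells for no effect and wells without enzyme for full effect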
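Human LDH5 at 2 nM final in Tris HCl pH 7.4 with 0.06 mM NADH and 0.2 mM pyruvate, reacted 5 minutes at room temperature. Remaining NADH coupled via diaphorase/resazurin; resorufin fluorescence read at 0 and 20 minutes, normalized to enzyme-free and DMSO wells.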
TDP1 cell CPT = DT40-hTDP1 cell growth loss with CPT. chicken DT40 Tdp1-/-;hTDP1 cells + 20 nM CPT, ATP luminescence, 48 h. Potency, µM (series often up to 46.2 µM), for inactives: at the top dose activity change, negative = growth inhibition, usual class: inhibitors. 420,000 tested, 12% active; further: potency means the concentration at half of the fitted maximal effect; nearly all actives have a fitted effect of over 55% in size
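Cell growth measured by CellTiter-Glo luminescence after a minimum 48 h, 37 C compound exposure with 20 nM CPT in Tdp1-knockout DT40 cells stably expressing hTDP1, seeded 400/well; qHTS titration format.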
IL1B secr inh = inflammasome signaling inhibition, IL-1 beta readout. THP-1 LPS/ATP IL-1B secretion, AlphaLISA, 16 h; hits give low values. activity change, % at 57.5 µM. 360,000 tested, 4.7% active. AID 743279; in the data active means activity change below about -50%; inconclusive means mostly about -30% to -49%
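Secreted IL-1B measured by AlphaLISA bead assay after 16 h compound exposure of THP-1 cells; compounds (final up to 57.5 uM) added 1 h before LPS (250 ng/mL) and ATP (1.25 mM) stimulation; lower signal means less secretion.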
Gal4-VP16 FLuc = counter-screen for ROR gamma inhibitors: Gal4-VP16 reporter; Potency, µM (highest dose often 53.6 µM), for the others: at the highest dose activity, negative = inhibition, hits mostly inhibitors; AID 2546; 310,000 tested, 3.5% active; Drosophila S2 Gal4-VP16 UAS-luciferase, luminescence, 20 h;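 further: Gal4-VP16 expression switched on by copper sulfate through the metallothionein promoter; potency means the concentration at half of the fitted maximal effect; nearly all actives have a fitted effect of over 50% in size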
Active calls of the source: *; ? = inconclusive; · = no result given; [ ] = dose if it differs, or a comment. Rows were chosen to be rich in hits. Some 18% of all compounds tested hit in one or more screens of this group. Unless noted, the call rests on the fitted dose curve; in most records, active means well fitted curve in the direction sought with a large enough effect; inconclusive means small, poorly fitted or top-dose-only effect, or another doubt; inactive means no such curve, though single readings can be large; an effect the other way counts as inactive or inconclusive. Unless noted, on the % scale 0 is the no-effect control and ±100 the full control effect.

SMILES	RORgamma inh	DT40 TDP1 no CPT	LDHA inh	TDP1 cell CPT	IL1B secr inh	Gal4-VP16 FLuc
Cc1noc2ncnc(Sc3ccccc3Cl)c12	-0.2%	?	-6.7	?	-26.1	-4.1%
O=C(Nc1ccc(N2CCCC2)c(Cl)c1)c1ccc([N+](=O)[O-])cc1	17.6%	0.4%	-6.9	-11.4%	-29.9	-5.1%
Cc1nc(NC(=O)CC(C)C)sc1-c1csc(Nc2ccc(Cl)cc2)n1	?	14.6µM*	-1.5	?	-1.9	?
COc1cccc(Oc2cnc(N)nc2-c2ccc(OCc3ccccc3)cc2O)c1	·	·	-1.1	·	·	·
Nc1cc(-c2ccc(OC(F)(F)F)cc2)nn1-c1ccc(Cl)c(Cl)c1	34.6%	?	4.1	?	-64.8*	7.3%
NCCSc1c(-c2ccc(Cl)cc2)[nH]c2ccccc12	7.2%	?	-0.9	?	-64.8*	-0.6%
CCCCCCCCNC(=O)c1ccncc1	·	·	1.7	·	·	·
O=C(Nc1ccc(OCc2ccccc2)cc1)c1ccc[n+]([O-])c1	·	·	-3.1	·	·	·
COCCN1Cc2cccc(C(=O)Nc3ccccc3C(=O)OC)c2C1=O	·	·	3.4	·	·	·
CCOc1ccc(S(=O)(=O)Nc2cccc(CC)c2)c2cccnc12	·	·	7.6	·	·	·
CC(Cc1ccco1)NS(=O)(=O)N1CCCCC1 (configuration not stated)	·	·	5.3	·	·	·
COc1cc(OC)c(OC)cc1/C=C1\CC(C)C/C(=C\c2cc(OC)c(OC)cc2OC)C1=O (configuration not stated)	12.6%	18.4µM*	-6.5	18.4µM*	-83.6*	-21.4%
CCNC(=O)CN1CCN(C(C(=O)O)c2cn(CC(=O)O)c3ccccc23)CC1 (configuration not stated)	·	·	10.6	·	·	·
CC(C)(C)c1ccc(-n2ncc3c2CCCC3NC(=O)c2csnn2)cc1 (configuration not stated)	65.4%	11.6µM*	-4.1	?	9.6	?
Cc1nc2nc(SCc3c(F)cccc3Cl)nn2c(C)c1Cc1ccccc1	·	8.2µM*	-16.8	13µM*	·	·
Cc1cccc(-c2cc(C(=O)O)c3cc(C)ccc3n2)c1	·	·	-11.8	·	·	·
CCCOC(=O)c1c(-c2cccc(C)c2)csc1NC(=O)c1ccncc1	·	·	-6.5	·	·	·
CC(C)Oc1cc(F)ccc1-c1cc(C(=O)NCc2ccccc2)[nH]n1	·	-31.9%	-7.3	-1.1%	-26.0	·
O=C1NC(Cc2ccccc2)c2nc3ccc(F)cc3c(=O)n2-c2ncccc21 (configuration not stated)	·	20.6µM*	-9.4	?	-5.5	·
Cc1nc2c(-c3ccccc3)c(C)nn2c(C)c1CCC(=O)NCc1ccco1	-40.2%	?	-1.5	?	-9.0	-6.6%
COc1ccc(C(=O)CSc2nnn(-c3cccc(NC(C)=O)c3)n2)cc1	21.0%	23.1µM*	-8.7	?	·	20.0%
Cc1cc(C)c(NC(=O)CN(C)CC(=O)Nc2cccc(S(=O)(=O)N(C)c3ccccc3)c2)c(C)c1	·	23.1µM*	?	?	?	·
Cc1ccc(C)c(CS(=O)Cc2cccc(C(F)(F)F)c2)c1 (configuration not stated)	·	·	-0.7	·	·	·
COc1cccc(CN(C)C(=O)c2ccc(NS(=O)(=O)c3ccc4[nH]c(=O)[nH]c4c3)cc2)c1OC	·	7.2%	-0.8	5.4%	-14.9	·
CC(C)(C)c1ccc(-n2ncc3c2CCCC3NC(=O)c2cnccn2)cc1 (configuration not stated)	-9.3%	9.2µM*	-0.3	?	-81.8*	?
SMILES	RORgamma inh	DT40 TDP1 no CPT	LDHA inh	TDP1 cell CPT	IL1B secr inh	Gal4-VP16 FLuc
OCC1OC(n2ccc3c2ncn2ncnc32)C(O)C1O (configuration not stated)	·	0.461µM*	-1.7	0.366µM*	66.5	·
COc1cccc(S(=O)(=O)Nc2c(NC3CCCC3)c3ccccc3oc2=O)c1	·	·	-7.4	·	·	·
CC(C)CN(C(=O)COC(=O)CCSc1ccc(F)cc1)c1c(N)n(Cc2ccccc2)c(=O)[nH]c1=O	·	?	-10.2	20.8%	24.0	·
COc1cc(OC)c(OC)cc1/C=C(/C#N)c1ccc(Cl)cc1	·	·	-0.9	·	·	·
COc1cccc(C(=O)Nc2nc3c(s2)CCCC3)c1	·	?	4.3	?	·	·
Cc1cc(NC(=O)c2nc3ccccc3nc2N2CCCCC2)ccc1Br	·	·	3.2	·	·	·
COc1cc(NC(=O)c2sc3nc(C)nc(N4CCOCC4)c3c2C)cc(OC)c1OC	3.7%	11.6µM*	-2.0	20.6µM*	?	?
O=C(c1ccc(Cl)cc1)N1CCC(=O)N(C(CO)Cc2ccccc2)CC1 (configuration not stated)	·	7.8%	-0.1	5.3%	59.6	·
COc1cc([N+](=O)[O-])cc(/C=N/NC(=O)c2cc(-c3ccccc3)nc3ccccc23)c1O	2µM*	23.1µM*	-1.9	20.6µM*	55.8	4.47µM*
CCN(CC)c1nc2cc(C)ccc2cc1/C=C(\C#N)C(N)=O	-15.9%	?	1.4	?	-57.6*	-13.0%
COc1cc(-c2oc3ccc(C)cc3c(=O)c2O)cc(OC)c1OC	·	?	1.2	5.8µM*	·	·
O=C(CCCn1c(=S)[nH]c2ccsc2c1=O)Nc1ccc2c(c1)OCO2	12.6µM*	-6.6%	0.0	-1.8%	17.4	-18.6%
C[C@@H]1CCCCO[C@H](CN(C)S(=O)(=O)c2cccs2)[C@H](C)CN([C@@H](C)CO)C(=O)c2cc(NC(=O)NC3CCCCC3)ccc2O1	·	11.6µM*	-15.5	18.4µM*	-16.2	·
Cc1cn2c(=O)c(S(=O)(=O)Nc3ccc(OC(F)(F)F)cc3)c(C)nc2s1	·	23.1µM*	-3.8	20.6µM*	·	·
CC(=O)c1cccc(NC(=O)c2cc(C)nc3c2c(C)nn3-c2cccc(Cl)c2C)c1	·	18.4µM*	0.0	?	·	·
CCCOc1ccc(/C=c2\sc3ncnn3c2=O)cc1	3.4%	?	-4.6	?	?	-0.7%
O=C(/C=C/c1ccccc1Cl)Nc1ccccc1C(F)(F)F	·	·	-2.2	·	·	·
O=C(NCCCn1ccnc1)c1ccc(-c2cccc(Cl)c2Cl)o1	·	?	-2.3	18.4µM*	-26.4	·
CCOC(=O)c1c(-c2ccc(C)o2)csc1NC(=O)CN1CCC(C(N)=O)CC1	14.7%	?	-1.8	?	-77.7*	-9.4%
COc1ccc(C(CC(=O)NCc2ccco2)c2ccc(F)cc2)cc1 (configuration not stated)	?	-3.7%	0.0	-25.8%	-3.4	5.9%
